# Nrf2 activator – activates Nrf2 signaling; AREc32 ARE-luciferase reporter (MCF7-derived line), luminescence, 24 h; Potency, µM (series often up to 46.1 µM), without a hit: top-dose activation, hits mostly activators; hit rate 0.31% among 410,000; AID 624171; also: % of control where 0% means no effect; nearly all actives have a fitted effect of over 65% in size
#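 ARE activation measured as luciferase luminescence (Steady-Glo, 30 min RT) in AREc32_Fluc cells after 24 hr compound exposure at 37 deg C, 5% CO2; cells seeded overnight at 1000/well in OPTI-MEM, 5% FBS.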
# S2 tox – viability counter-screen for ATXN expression inhibitors. S2 cells (HEK-293 line with an ATXN2-luciferase reporter) viability, CellTiter-Fluor protease fluorescence, 24 h. Potency, µM (highest dose often 56.7 µM), hits mostly cytotoxic. hit rate 0.49% among 400,000. AID 651635; also: nearly all actives have a fitted effect of over 40% in size
# A549 tox – counter-screen for Nrf2 inhibitors: cytotoxicity in A549 cells; A549 ARE-Fluc cells, CellTiter-Fluor viability, 18-24 h; Potency, µM (titrated, usually from 46 µM), for inactives: top-dose activity change, negative = cytotoxicity, hits mostly inhibitors; hit rate 0.16% among 390,000; AID 504648; also: % is scaled to controls: 0 for no effect and ±100 for the full control effect
#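 Cytotoxicity counterscreen: CellTiter-Fluor fluorescence was measured in A549 ARE_Fluc cells after 18-24 h of compound exposure in a concentration series. The subsequent BugLite luminescent read reports ARE-luciferase activity.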
# Nrf2 block – blocks Nrf2 signaling; A549 ARE-Fluc reporter, luciferase luminescence, 18-24 h; Potency, µM (doses to about 46 µM), for the others: at the top dose activity change, negative = inhibition, hits mostly inhibitors; hit rate 2.1% among 360,000; AID 504444; also: % is scaled to controls: 0 for no effect and ±100 for the full control effect; nearly all actives have a fitted effect of over 60% in size
#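 Concentration-response testing used A549 ARE_Fluc cells at 5000 cells/well. Following an 18-24 h compound incubation, viability was read by fluorescence (Ex 405/Em 525) and luciferase output by luminescence.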
# ATXN2 expr inh – reduces ATXN2 reporter expression in HEK-293 cells; hit rate 0.72% among 360,000; HEK-293 ATXN2-luciferase reporter, luminescence, 24 h; Potency, µM (series often up to 57 µM), without a hit: at the highest dose activity change, negative = inhibition, hits mostly inhibitors; also: % is scaled to controls: 0 for no effect and ±100 for the full control effect; nearly all actives have a fitted effect of over 55% in size
#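 qHTS (up to 57 uM final) was run with 24 h compound exposure of reporter cells at 37 °C. Each well was multiplexed: SteadyGlo luminescence measured ATXN2-luciferase expression after a fluorogenic Gly-Phe-AFC viability readout (25 uM final).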
# An asterisk follows results filed as active; i = inactive; ? = inconclusive; / = no result shown; [ ] = dose if it differs, or a comment. An excerpt weighted towards active compounds, which were near 2.9% of everything screened. Calls follow the shape of the dose curve; as a rule, active = well fitted curve in the direction sought with a large enough effect; inconclusive = small, poorly fitted or top-dose-only effect, or another doubt; inactive = no such curve, though single readings can be large; an effect the other way counts as inactive or inconclusive. Potency is read from the fitted curve at half-maximal effect.
SMILES,Nrf2 activator,S2 tox,A549 tox,Nrf2 block,ATXN2 expr inh
C[C@H](N)C(=O)N[C@@H](C)C(=O)NC1[C@H]2CN(c3nc4c(cc3F)c(=O)c(C(=O)O)cn4-c3ccc(F)cc3F)C[C@@H]12 (some centres not stated),/,i,/,/,-2%
CC(C)C(=O)Nc1cccc(COc2ccc(CN(Cc3ccccc3)C(=O)OC(C)(C)C)cc2)c1,4%,i,-4%,16µM*,-18%
Cc1ccc(C(=O)Nc2ccc(N3CCOCC3)cc2)cc1S(=O)(=O)N1CCCCC1,0%,i,3%,?,9%
COc1ccc(C2CC(=O)Oc3c(C(CCN4CCCCC4)c4ccc(N(C)C)cc4)c(OC)cc(OC)c32)cc1 (configuration not stated),0%,8.9µM*,?,0%,-22%
CCS(=O)(=O)c1ncc(Cl)c(C(=O)N2CCN(c3cccc(Cl)c3)CC2)n1,-6%,/,?,23µM*,/
Cc1ccc(C)c(N2CCN(C(=O)CCS(=O)(=O)c3ccc4c(c3)CCN4C(=O)C3CC3)CC2)c1,0%,i,-4%,26µM*,-19%
COc1cc2nc(-c3ccc(N4CCN(C)CC4)cc3)nc(NCCN3CCOCC3)c2cc1OC,/,/,/,/,0.39µM*
CCOc1ccccc1NC(=O)CCCc1nc2ccccc2c(=O)[nH]1,0%,i,?,/,20µM*
CCOC(=O)C(=O)CCc1ccccc1,/,i,/,/,3%
C/C(=N\NC(N)=S)C1=CCC2C3CC[C@H]4CC(O)CC[C@]4(C)C3CC[C@]12C (some centres not stated),4%,4.5µM*,-6%,?,/
CCc1cccc(NC(=O)C2CCN(S(=O)(=O)c3cccs3)CC2)c1,0%,i,0%,-17%,-10%
CCCCn1c(-c2ccc(Br)cc2F)nc2c1c(=O)[nH]c(=O)n2CC(C)C,5%,i,?,21µM*,?
CCc1ccc(-c2cc(C)no2)cc1S(=O)(=O)NCCCN1CCN(c2ccccc2)CC1,1%,?,-28%,13µM*,?
Cc1ccc(C(=O)Nc2ccc(F)cc2)cc1S(=O)(=O)N1CCOCC1,4%,i,-7%,/,10%
CCCCNC(=O)c1nn(C)c2c1CSc1ccccc1-2,15%,/,-15%,21µM*,/
CN(Cc1ccc(F)cc1)C(=O)c1cccc(S(=O)(=O)N2CCN(Cc3ccccc3)CC2)c1,0%,i,1%,?,-27%
NC(=O)C1CCN(C(=O)Cn2c(-c3cccs3)cc3ccccc32)CC1,5%,i,?,?,4%
CCN(CC)C(=O)C1=C(C)N(Cc2ccc(C(C)(C)C)cc2)C(=O)C(CC(=O)NCC2CCCCC2)C1 (configuration not stated),3%,28µM*,/,/,?
CC(=O)Nc1nnc(SCc2cc(=O)c(OC(=O)c3ccccc3)co2)s1,0%,i,-3%,1%,6%
COc1cccc(NC(=O)c2c(-c3ccc(C)cc3)nnc3ccccc23)c1,11%,/,-8%,-4%,/
COc1ccccc1C1CC(c2ccc(Br)cc2)=NN1C(=O)c1cccnc1 (configuration not stated),6%,?,-7%,?,?
Cn1c(=O)oc2cc(S(=O)(=O)N3CCCC(C(=O)NCCc4ccc(Cl)cc4)C3)ccc21 (configuration not stated),0%,i,0%,-9%,3%
CCn1nc(C)cc1C(=O)OCC(=O)c1ccc(Cl)cc1,0%,i,1%,18µM*,-12%
Cc1nc(Nc2ccc(C(=O)O)cc2)nc(Nc2ccc(C(=O)O)cc2)c1[N+](=O)[O-],0%,?,-21%,?,/
CCc1ccc(-c2cc(C(F)(F)F)n3nc(C(=O)Nc4cnn(Cc5ccc(C)cc5)c4)cc3n2)s1,0%,?,26µM*,8.2µM*,11µM*
SMILES,Nrf2 activator,S2 tox,A549 tox,Nrf2 block,ATXN2 expr inh
CCc1c(C)sc(NC(=O)c2cc(-c3cc(OC)ccc3OC)on2)c1C#N,-1%,/,-7%,11%,14µM*
O=[N+]([O-])C(/C=C(\Cl)[N+](=O)[O-])=C(N1CCCCC1)N1CCCCC1,7%[9.22 µM],i,23µM*,-17%,-6%
CN=c1sc(C(=O)Nc2ccccc2)c(C)n1C,4%,i,-2%,?,-7%
Brc1ccc(-c2nnc(-c3cccnc3)c3conc23)cc1,7.1µM*,i,-2%,20%,4%
COc1ccc2c(c1)-c1nc(-n3ncc(C(=O)N(C)CCO)c3C3CC3)ncc1CC2,/,i,/,/,/
COCCCNC(=O)c1c(-c2ccccc2)c(-c2ccccc2)nn(C)c1=O,-1%,/,0%,20%,/
COc1ccc(CCN(C)C(=O)c2cc(S(=O)(=O)NCc3ccccc3)ccc2C)cc1OC,1%,i,-9%,16µM*,?
COc1cc(NC(=O)CCCSc2nc(-c3ccco3)cc(C(F)(F)F)n2)cc(OC)c1OC,5%,?,-29%,?,?
CC(C)c1ccc(NC(=O)N2CCOCC2)cc1,4%,i,2%,22%,155%
CN(C)CCOc1ccc(-c2c(-c3ccccc3)sc3ccccc23)cc1,-3%,?,?,?,20µM*
COC(=O)c1ccc(NC(=O)CSc2ccc(-c3cccs3)nn2)cc1,3%,/,9%,9%,/
COc1cc(=O)n2c(c1C(=O)N(C)Cc1cscn1)CCN(Cc1c(C)[nH]c3ccccc13)CC2,/,i,/,/,/
CCOc1ccccc1CNC(=O)c1nc(-c2ccc(Cl)cc2)n2c1CCCCC2,3%,i,-10%,23µM*,-2%
O=C(/C=C/c1ccc(Cl)cc1)NC(=S)Nc1ccc(N2CCOCC2)c(Cl)c1,-1%,?,-12%,16µM*,?
CCOC(=O)N1CCN(C(=O)c2ccc3c(c2)N(Cc2cccc(Cl)c2)C(=O)c2ccccc2S3=O)CC1 (configuration not stated),0%,i,?,21µM*,?
CCc1nc(NC(C)C)c2oc3ccccc3c2n1,3%,i,-1%,-7%,-9%
CC1CCN(C(=O)Cn2cc(SCc3cccc(F)c3)c3ccccc32)CC1,4%,/,1%,-26%,/
CC(C)Cn1c(N)c(C(=O)COC(=O)c2cccn2C)c(=O)n(C)c1=O,-1%,i,14%,23µM*,/
O=[N+]([O-])c1ccccc1N/N=C/c1c[nH]c2ccccc12,3.5µM*,?,-27%,?,73%
CC(NC(=O)c1cc(F)ccc1F)c1nnc2n1CCN(Cc1ccco1)CC2 (configuration not stated),/,i,/,/,/
